Source: PubChem BioAssay
BAZ2B inh: BAZ2B (human) inhibition; AlphaScreen BAZ2B-H3K14Ac peptide displacement; Potency, µM (doses to about 114 µM), inactives show top-dose activity change, negative = inhibition, most hits filed as inhibitors; 4.4% of 360,000 active; AID 504333; note: % is set by controls: 0 for no effect and ±100 for the full control effect; nearly all actives have a fitted effect of over 60% in size
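Compounds, titrated to a top concentration of 110 uM, were incubated 30 min at room temperature with preformed BAZ2B/acetyl-K14 H3 peptide complex (50 nM each). Proximity signal was measured by AlphaScreen after 20 min with beads.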
HP1b chromo inh: HP1-beta chromodomain-methylated histone interaction inhibition; AlphaScreen HP1-beta / biotin-H3K9me3 peptide binding; P83916; Potency, µM (series often up to 114 µM), for the others: at the top dose activity change, negative = inhibition, actives largely listed as inhibitors; 0.56% of 390,000 active; note: nearly all actives have a fitted effect of over 70% in size
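Compound inhibition of the preformed complex between 50 nM HP1-beta and 50 nM biotinylated H3K9me3 peptide was read by AlphaScreen. Buffer was PBS pH 7.4 with 0.01% Tween-20. Incubations ran 30 min at room temperature, with 10 ug/mL donor/acceptor beads.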
PLK1 PBD block: blocks phosphopeptide binding to human PLK1 polo-box domain; P53350; Plk1 PBD binding of FITC phosphopeptide, fluorescence polarization; Potency, µM, without a hit: max response, negative = inhibition, actives largely listed as inhibitors; 2.8% of 360,000 active; AID 720504; note: series mostly up to about 57 µM; % is set by controls: 0 for no effect and ±100 for the full control effect; nearly all actives have a fitted effect of over 65% in size
VDR inh: inhibitors of human vitamin D receptor. P11473. VDR-SRC2-3 peptide fluorescence polarization, 2 h. Potency, µM, without a hit: max response, negative = inhibition, usual class: inhibitors. 0.93% of 400,000 active; note: % is set by controls: 0 for no effect and ±100 for the full control effect
Target sequence (P11473 whole entry, looked up): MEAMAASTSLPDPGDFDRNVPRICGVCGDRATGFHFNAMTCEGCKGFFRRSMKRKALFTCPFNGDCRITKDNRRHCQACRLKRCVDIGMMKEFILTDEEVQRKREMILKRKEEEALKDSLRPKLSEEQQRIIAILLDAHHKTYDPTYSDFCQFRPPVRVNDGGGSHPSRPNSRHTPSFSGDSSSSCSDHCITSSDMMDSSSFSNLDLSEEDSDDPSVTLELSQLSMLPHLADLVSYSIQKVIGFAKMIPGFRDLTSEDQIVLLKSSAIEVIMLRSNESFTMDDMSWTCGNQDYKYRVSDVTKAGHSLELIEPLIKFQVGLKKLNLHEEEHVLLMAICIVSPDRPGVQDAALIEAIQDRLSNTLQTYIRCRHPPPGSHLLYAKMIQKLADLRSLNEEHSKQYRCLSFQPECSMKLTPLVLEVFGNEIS
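The screen uses fluorescence polarization to detect compounds that interfere with recruitment of the SRC2-3 coactivator peptide to VDR; plates are read after 2 h at room temperature.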
JMJD2A Tudor: blocks the human JMJD2A Tudor domain | O75164 | AlphaScreen JMJD2A-Tudor / H3K4me3 peptide binding | Potency, µM (doses to about 114 µM), without a hit: top-dose activity change, negative = inhibition, usual class: inhibitors | 4.4% of 390,000 active | AID 504339; note: % is set by controls: 0 for no effect and ±100 for the full control effect; nearly all actives have a fitted effect of over 50% in size
G9a inh: inhibitors of human histone lysine methyltransferase G9a; Q96KQ7; G9a H3K9 monomethylation, AlphaScreen, 2 h; Potency, µM (doses to about 102 µM), without a hit: at the top dose activity, negative = inhibition, actives largely listed as inhibitors; 8.8% of 350,000 active; AID 504332; note: % is set by controls: 0 for no effect and ±100 for the full control effect; nearly all actives have a fitted effect of over 75% in size
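Signal arises when biotinylated H3K9 peptide, once monomethylated, bridges streptavidin donor and antibody-captured acceptor beads. Enzyme at 20 nM was preincubated 15 min with test compounds; peptide 500 nM and SAM 20 uM then reacted for 2 h.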
The depositor's hits bear a star; ! = not confirmed by another sample; [ ] = another dose, or the depositor's remark. Rows were chosen to be rich in hits. Some 11% of all compounds tested hit in one or more screens of this group. Calls come from the whole dose curve; as a rule, active = well fitted curve in the direction sought with a large enough effect; inconclusive = small, poorly fitted or top-dose-only effect, or another doubt; inactive = no such curve, though single readings can be large; an effect the other way counts as inactive or inconclusive. Potency is the fitted concentration of half-maximal effect.

How did Cc1ccc(-c2cc(NC(=O)CCl)n(-c3ccccc3)n2)cc1 do in these assays?
BAZ2B inh: -17.8%; HP1b chromo inh: -2.7%; PLK1 PBD block: 26.7µM*; VDR inh: inconclusive; JMJD2A Tudor: 79.4µM*; G9a inh: -45.9%

How did CC(=O)c1cc2c(O)c(O)ccc2o1 do in these assays?
BAZ2B inh: -30.4%; HP1b chromo inh: 15.5%; PLK1 PBD block: -5.1%; VDR inh: 4.6%; JMJD2A Tudor: inconclusive; G9a inh: 3.98µM*

Results for CCOC(=O)c1c(C)oc2c1c(C=NCCO)c(O)c1ccccc12 ?
BAZ2B inh: -38.7%; HP1b chromo inh: -2.1%; PLK1 PBD block: -21.2%; VDR inh: -5.0%; JMJD2A Tudor: inconclusive; G9a inh: 50.1µM*

Results for CCSc1nccc(-c2nn(-c3ccc(C)cc3)ccc2=O)n1 ?
BAZ2B inh: -0.6%; HP1b chromo inh: 52.2%; PLK1 PBD block: -8.9%; VDR inh: 5.4%; JMJD2A Tudor: 5.3%; G9a inh: 79.4µM*

Results for CCn1cc(C(=O)N2CCN(c3cc(Cl)ccc3C)CC2)c(=O)c2cc(S(=O)(=O)N3CCOCC3)ccc21 ?
HP1b chromo inh: 39.2%; VDR inh: -5.8%; JMJD2A Tudor: -23.0%; G9a inh: 2.7%[59 µM]

How did O=S(=O)(c1ccc(Cl)cc1)c1cc(O)ccc1O do in these assays?
BAZ2B inh: -24.8%; HP1b chromo inh: inconclusive; PLK1 PBD block: -12.3%; VDR inh: -13.8%; JMJD2A Tudor: -24.0%; G9a inh: 44.7µM*

What do the screens show for `COc1ccccc1NC(=O)CSc1nnc(Cc2ccccc2)o1`?
BAZ2B inh: 2.1%; HP1b chromo inh: 6.8%; PLK1 PBD block: -6.9%; VDR inh: -1.2%; JMJD2A Tudor: -19.7%; G9a inh: 14.1µM*

Results for COc1ccc(OC)c(CCNC(=O)C(C)n2nc(C)c3c(C)n(-c4ccc(C)cc4)nc3c2=O)c1 (stereo not given) ?
BAZ2B inh: -37.9%; HP1b chromo inh: 15.8%; PLK1 PBD block: -8.5%; VDR inh: 2.6%; JMJD2A Tudor: -31.9%; G9a inh: -0.2%[59 µM]

What do the screens show for `COc1cccc(C(=O)NC(c2ccc(Cl)cc2)c2cc(Cl)c3cccnc3c2O)c1` (stereo not given)?
BAZ2B inh: 5.1%; HP1b chromo inh: 8.3%; VDR inh: 7.5%; JMJD2A Tudor: -0.6%; G9a inh: 17.9%[59 µM]

How did Cc1cccc(-c2ccc(-c3cc(=O)oc4cc(C)cc(C)c34)cc2)c1 do in these assays?
VDR inh: -5.7%; G9a inh: 34.9%

Results for O=C(CN(C(=O)CCC(=O)Nc1ccccn1)c1ccc(F)cc1)NCc1ccco1 ?
BAZ2B inh: -14.9%; HP1b chromo inh: 27.1%; PLK1 PBD block: -1.8%; VDR inh: -4.8%; JMJD2A Tudor: -9.1%; G9a inh: 0.7%

What do the screens show for `N/C(=N\OC(=O)c1ccc([N+](=O)[O-])cc1Cl)c1ccccn1`?
BAZ2B inh: 56.2µM*; HP1b chromo inh: -22.4%; PLK1 PBD block: -4.2%; VDR inh: -16.7%; JMJD2A Tudor: inconclusive; G9a inh: 20µM*

What do the screens show for `O=C(COC(=O)CCc1nc2ccccc2c(=O)[nH]1)NC(=O)NC1CCCC1`?
BAZ2B inh: -0.5%; HP1b chromo inh: 33.4%; PLK1 PBD block: -14.0%; VDR inh: 1.7%; JMJD2A Tudor: -30.9%; G9a inh: 10µM*

What do the screens show for `Cc1ccc(S(=O)(=O)N2CCOCC2)cc1NC(=O)CNC1CCCC1`?
BAZ2B inh: -22.8%; HP1b chromo inh: -25.4%; PLK1 PBD block: 3.9%; VDR inh: 17.5%; JMJD2A Tudor: 5.01µM*

Results for CCOc1ccc(-c2cc(C(=O)Oc3ccc(C#N)cc3)no2)cc1 ?
BAZ2B inh: 2.7%; HP1b chromo inh: 64.9%; VDR inh: 13.9%; JMJD2A Tudor: 5.6%; G9a inh: -4.4%[59 µM]

How did O=C(/C=C/c1ccccc1)Nc1cccnc1 do in these assays?
BAZ2B inh: -3.2%; HP1b chromo inh: 45.6%; PLK1 PBD block: -2.3%; VDR inh: -16.3%; JMJD2A Tudor: -13.6%
